The test concerns the target Pantothenate synthetase (Mycobacterium tuberculosis (strain ATCC 25618 / H37Rv)) (UniProt P9WIL5). Description: Recombinant Mtb pantothenate synthetase (PanC) inhibitors, coupled enzyme, confirmatory (AID 375).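 Further: 0% = full reaction with vehicle and 100% = no enzyme background.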 The note with it: coupled enzyme assay; at 10 µM, active compounds read high.

Each structure is given as a SMILES string. Active and inactive are the calls of the source. How the calls were made is not given here.

Chain of Pantothenate synthetase (Mycobacterium tuberculosis (strain ATCC 25618 / H37Rv)) (P9WIL5 whole entry, looked up): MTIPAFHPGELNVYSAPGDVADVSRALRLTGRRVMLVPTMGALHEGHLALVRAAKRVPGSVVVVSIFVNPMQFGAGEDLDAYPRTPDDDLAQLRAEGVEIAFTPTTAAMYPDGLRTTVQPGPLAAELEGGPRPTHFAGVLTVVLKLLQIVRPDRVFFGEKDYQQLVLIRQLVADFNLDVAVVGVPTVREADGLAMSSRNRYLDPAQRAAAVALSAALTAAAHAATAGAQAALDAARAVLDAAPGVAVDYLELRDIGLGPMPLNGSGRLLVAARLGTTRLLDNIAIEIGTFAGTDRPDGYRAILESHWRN

For `CC(=O)N1CCc2cc(Br)cc(S(=O)(=O)NCCCN3CCCC(C)C3)c21` (configuration not stated), the inhibition is 2% (inactive).

As for `CC1(C)NC(=O)N(CC(O)COc2ccc(-c3ccccc3)cc2)C1=O` (configuration not stated), the inhibition was 0% (inactive).

Regarding `Cc1nc(/N=C(\N)Nc2ccccc2)nc2ccccc12`, the inhibition is 0% (inactive).

`CCOC(=O)c1c(COC(=O)c2ccco2)nc2ccccc2[n+]1[O-]`: the inhibition was 0% (inactive).

For `COc1ccccc1CNC(=O)CCNC(=O)Cn1ccc2ccccc2c1=O`, the inhibition is 6% (inactive).

On to `CCOCCCNC(=O)C(c1ccccc1)N(Cc1ccc2c(c1)OCO2)C(=O)CNC(C)=O` (configuration not stated), for which the inhibition was 1% (inactive).

For the compound `CC1Cc2nc(SCC(=O)Nc3ccccc3F)n(C)c(=O)c2S1` (configuration not stated), the inhibition is 7% (inactive).

As to `CCCC1(C(=O)OCC)NC(c2ccc(N(C)C)cc2)C2C(=O)N(c3ccc(F)cc3)C(=O)C21` (configuration not stated), the inhibition is 3% (inactive).

In the case of `CCOC(=O)c1sc2nc(NC(=O)C3CCCCC3)sc2c1C`, the inhibition was 2% (inactive).

For `CC(=O)Nc1cccc(-c2nnc(-c3ccccc3)o2)c1`, the inhibition is 4% (inactive).

As to `OCC(O)CN1CCN(c2ccccc2)CC1` (configuration not stated), the inhibition was 0% (inactive).

As for `O=C(C1CCC1)N1CCc2cc(S(=O)(=O)N3CCc4ccccc4C3)ccc21`, the inhibition is 7% (inactive).

On to `CCn1c(SCC(=O)Nc2ccc3c(c2)OCO3)nnc1-c1cnccn1`, for which the inhibition is 0% (inactive).

On to `CCN(CCO)C1CC(=O)N(c2ccccc2C)C1=O` (configuration not stated), for which the inhibition is 0% (inactive).

Consider `COc1ccccc1OCCn1c(=O)sc2ccccc21`, for which the inhibition was 0% (inactive).

On to `COc1cccc(NC(=O)Nc2cccs2)c1`, for which the inhibition is 0% (inactive).

With `CC(=O)c1c(C)oc2ccc(NS(=O)(=O)c3ccc(O)c(C(=O)O)c3)cc12`, the inhibition was 4% (inactive).

Consider `COc1ccc(CCNC(=O)CSc2nnc(CNc3ccc(Cl)cc3)o2)cc1OC`, for which the inhibition is 0% (inactive).

Turning to `CN(C)c1nc(SCCOC(=O)c2ccccc2)nc(N(C)C)n1`, the inhibition is 6% (inactive).

With `O=C(NCc1cccs1)C1CC(=O)N(c2ccccc2)C1` (configuration not stated), the inhibition was 0% (inactive).

With `Cc1ccc(NC2=NC3(CCCCC3)N=C(N)N2)c(C)c1`, the inhibition is 3% (inactive).

On to `Cc1nn(-c2ccc(F)cc2)c(C)c1NS(=O)(=O)c1ccc(Cl)cc1`, for which the inhibition was 11% (inactive).

As for `Cc1ccc2[nH]c(=O)c(CN(CCc3ccccc3)Cc3nnnn3CC3CCCO3)cc2c1` (configuration not stated), the inhibition is 2% (inactive).

As for `Fc1ccc(-c2ccc(-c3nn4c(-c5ccco5)nnc4s3)o2)cc1`, the inhibition was 14% (inactive).

Turning to `COc1ccc(C2CC(=O)C(C=NCCCN3CCOCC3)=C(O)C2)cc1` (configuration not stated), the inhibition is 0% (inactive).

In the case of `CCOC(=O)N1CCN(C(=O)COc2cc(=O)n(C)c3ccccc23)CC1`, the inhibition was 0% (inactive).

Turning to `CCOC(=O)C1CCCN(CCC(C)c2ccccc2)C1` (configuration not stated), the inhibition was 1% (inactive).

Take `COc1ccccc1CN1CC(C(=O)N2CCN(c3ccc(F)cc3)CC2)CC1=O` (configuration not stated): the inhibition was 0% (inactive).

For the compound `COc1ccc(NC(=O)C23CCC(C)(C(=O)C2)C3(C)C)cc1` (configuration not stated), the inhibition is 0% (inactive).

With `O=C(NC1CCCCCC1)C1c2ccccc2C(=O)N1Cc1cccnc1` (configuration not stated), the inhibition is 3% (inactive).

Regarding `COc1ccc(S(=O)(=O)Nc2ccc3c(c2)OCO3)cc1Cl`, the inhibition is 5% (inactive).

As for `O=C(O)CCn1c(=O)c2ccccc2c2ccccc2c1=O`, the inhibition is 1% (inactive).

Take `Cc1ccc(-c2nnc(N(C)C(=O)c3ccccn3)s2)cn1`: the inhibition was 0% (inactive).

Turning to `CCN(c1c(C)n(C)n(-c2ccccc2)c1=O)S(C)(=O)=O`, the inhibition is 5% (inactive).

Turning to `O=C(CCn1nc(-c2ccccc2)ccc1=O)N1CCCC1`, the inhibition is 0% (inactive).

`Cc1noc(C)c1COc1cccc(C(=O)Oc2ccc3c(c2)OCO3)c1`: the inhibition was 0% (inactive).

Turning to `CCOC(=O)CSc1nc2cccnc2n1-c1ccc(F)cc1`, the inhibition is 2% (inactive).

For the compound `Cc1cc(C(F)F)n2nc(C(=O)Nc3ccc(S(=O)(=O)N4CCCCCC4)cc3)nc2n1`, the inhibition was 1% (inactive).

For the compound `O=C(O)CCCCCCC1C(=O)NC(=O)N1CCC(O)C1CCCCC1` (configuration not stated), the inhibition was 0% (inactive).

As to `Cc1c(C(=O)NCc2cccnc2)sc2ncn(CC(=O)N3CCCCC3C)c(=O)c12` (configuration not stated), the inhibition is 0% (inactive).

For `COc1cc(NC(=O)c2cccs2)cc(OC)c1`, the inhibition was 0% (inactive).

As to `O=[n+]1c2c(n([O-])c3cc(F)c(N4CCCC4)cc31)CCC2`, the inhibition is 9% (inactive).

Turning to `COC(=O)c1ccccc1NC(=O)N1CCCC1`, the inhibition was 0% (inactive).

Turning to `COc1cc(C)c(Br)cc1S(=O)(=O)N1CCOCC1`, the inhibition is 2% (inactive).

Take `O=C(CCn1c(=O)oc2ccccc21)N1CCCCCC1`: the inhibition was 0% (inactive).

As to `COc1ccc2nc(SCC(=O)NC(C)C)[nH]c2c1`, the inhibition was 0% (inactive).

On to `CC1CCCCN1S(=O)(=O)c1ccc(NC(=O)c2cccs2)cc1` (configuration not stated), for which the inhibition was 0% (inactive).

As a reminder, the inhibition is the relative decrease from the control value, in per cent.

These data come from PubChem BioAssay.
